We go through 39 molecules from PubChem BioAssay (NCI).

Compounds without any hit were thinned out: in the full panel of roughly 83,000, 20% have a hit.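 Negative percent growth values reflect cell death: -40 means 40% of the cells present at the start died, and -100 means all died.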 Values without a mark were called inactive. Activity calls are given as the source filed them. Rule for the calls: active = growth percent below 10; inactive = the rest.

The test system of the first experiment is SK-MEL-5 melanoma. Put plainly: NCI-60 one-dose screen, 48 h (100 = growth as untreated, 0 = no growth, -100 = all killed). As to conditions: 10 µM unless noted.
Turning to `O=C(Oc1ccccc1)C(Br)C(Br)c1ccccc1` (stereo not given), the growth was 106%. The same measure, in the same setting: the figure for `c1cc[n+](Cc2ccnc3ccccc23)cc1` is 107%; for `CCCCOP(=O)(OCCCC)C(C(=O)OCC)C(CC(=O)OCC)C(=O)OCC` (stereo not given) it is 109%. On the same count and under the same terms, the figure for `CCCCCc1c(C)[nH]c(/C=C2\N=C(c3ccc[nH]3)C=C2Oc2ccccc2)c1C` is -61% [100 µM] (active); for `c1ccc(-c2n(Cc3ccc4ccccc4c3)cc[n+]2Cc2ccc3ccccc3c2)cc1` it is -98.4% (active); for `COc1ccc(-c2cnc(SCC(=O)Nc3ccc(-c4nc5ccccc5s4)cc3)n2-c2ccc(OC)cc2)cc1` it is 99.4%. Same read-out and setting: the figure for `O=C(Nc1ccccc1S)c1ccccc1` is 114%. Turning to `CCCCCCCCCCNCCSS(=O)(=O)O`, the growth is 39.8%. Still for that read-out and setting: the figure for `O=C1CSC(c2ccccc2Cl)N1c1nnc(Cn2nnc3ccccc32)o1` (stereo not given) is 79.3%; for `NS(=O)(=O)c1ccc(-n2ncc3c(SCc4ccccc4)ncnc32)cc1` it is 79.5%; for `CCN(CC)c1ccc(/C=C/C(=O)c2cccc(NS(C)(=O)=O)c2)cc1` it is 39.6%. On the same count and under the same terms, the figure for `COc1cc(-c2nnc(-c3nc(-c4cc(OC)c(OC)c(OC)c4)n4ccccc34)o2)ccc1N` is 56.1%; for `CCSc1nc(Nc2ccc(S(=O)(=O)Nc3ccon3)cc2)c(C#N)c(-c2cccc(Br)c2)n1` it is 85.4%. Same read-out and setting: the figure for `Cc1ccc(C2=NNC(c3sc(Cl)nc3Cl)C2)cc1` (stereo not given) is 88.9%; for `COc1cc(/C=C\C(C)=N\Nc2ccccc2)ccc1O` it is 95%; for `CC(=O)Nc1c(Cl)cc2c(c1Cl)Cc1cc([N+](=O)[O-])ccc1-2` it is 55.9%. Take `Cc1[nH]ccc2cc3nc4ccccc4c3cc12`: the growth is 37.8%. For the molecule `CC(=O)N1N=C(c2ccc(Nc3nc(NCCO)nc(NCCO)n3)cc2)CC1c1ccc(Cl)cc1` (stereo not given), the growth is 98.3%.

`COc1ccccc1NC(=O)c1sc2nc3c(cc2c1N)C(=O)CCC3`: the growth is 38.9%. Turning to `CC1(C)CC2(C)CC(=O)C1C(C(=O)O)C2C(=O)O` (stereo not given), the growth is 102%.

`C(=C1c2ccccc2-c2ccccc21)c1ccncc1`: the growth is 46.6%. Take `Cc1ccc(NC(=O)c2sc3nc4c(cc3c2N)C(=O)CCC4)cc1`: the growth was 53.2%.

For `Nc1ccc(Oc2c(F)c(F)c(Oc3ccc(N)cc3)c(F)c2F)cc1`, the growth is 111%. Same read-out and setting: the figure for `O=C(CSc1nnc(-c2cc(-c3ccccc3)nc3ccccc23)o1)c1ccc(Br)cc1` is 103%; for `O=c1ncc(-c2ccc(C(F)(F)F)cc2)c(NC2CCCCCC2)[nH]1` it is 20.9%; for `COc1ccc(C(=O)/C=C/c2ccc(C)cc2)cc1OC` it is 74%.

For a further experiment, the system named is UACC-62 melanoma. Described as above. As to conditions: 10 µM unless noted.
In the case of `COc1cc(Cl)cc(-c2nn(-c3cccc(NC(=O)c4cc(C(F)(F)F)cc(C(F)(F)F)c4)c3)cc2-c2ccncc2)c1`, the growth was 81.4%. Still for that read-out and setting: the figure for `O=C(Oc1ccccc1)C(Br)C(Br)c1ccccc1` (stereo not given) is 101%; for `c1cc[n+](Cc2ccnc3ccccc23)cc1` it is 104%; for `CCCCOP(=O)(OCCCC)C(C(=O)OCC)C(CC(=O)OCC)C(=O)OCC` (stereo not given) it is 105%. Same read-out and setting: the figure for `CCCCCc1c(C)[nH]c(/C=C2\N=C(c3ccc[nH]3)C=C2Oc2ccccc2)c1C` is -92.3% [100 µM] (active). In the case of `c1ccc(-c2n(Cc3ccc4ccccc4c3)cc[n+]2Cc2ccc3ccccc3c2)cc1`, the growth is -80% (active).

In the case of `CC[C@@H](c1ccc(O)c(O)c1)[C@@H](CC)c1ccc(O)c(O)c1`, the growth was 64.5%.

For the molecule `COc1ccc(-c2cnc(SCC(=O)Nc3ccc(-c4nc5ccccc5s4)cc3)n2-c2ccc(OC)cc2)cc1`, the growth was 93.2%. The same measure, in the same setting: the figure for `O=C(Nc1ccccc1S)c1ccccc1` is 86.6%; for `Cc1sc2nc(NCc3ccccc3)[nH]c(=O)c2c1C` it is 42.5%.

With `CCCCCCCCCCNCCSS(=O)(=O)O`, the growth was 4.6% (active).

On to `O=C1CSC(c2ccccc2Cl)N1c1nnc(Cn2nnc3ccccc32)o1` (stereo not given), for which the growth was 63.8%.

As to `O=C(Nc1nc(-c2ccc(Cl)cc2)cs1)c1cc(-c2ccc(Br)cc2)nc2ccc(Cl)cc12`, the growth is 42%. As for `NS(=O)(=O)c1ccc(-n2ncc3c(SCc4ccccc4)ncnc32)cc1`, the growth was 92.8%. Consider `C[C@]12CC[C@H](O)CC1=CC[C@@H]1[C@@H]2CC[C@]2(C)C(c3cccnc3)=CC[C@@H]12`, for which the growth was 53.2%. `Nc1nc2c(c(=O)[nH]1)C1(C(=O)Nc3ccccc31)c1c(nc(N)[nH]c1=O)N2`: the growth is 103%. Turning to `C=C1CC[C@@H]2[C@](C)(COC(C)=O)[C@H](OC(C)=O)CC[C@@]2(C)[C@@H]1CC(NCc1ccccc1)C1=CCOC1=O` (stereo not given in full), the growth was 38.8%.

For the molecule `CCN(CC)c1ccc(/C=C/C(=O)c2cccc(NS(C)(=O)=O)c2)cc1`, the growth was 36.1%. On the same count and under the same terms, the figure for `COc1cc(-c2nnc(-c3nc(-c4cc(OC)c(OC)c(OC)c4)n4ccccc34)o2)ccc1N` is 60.9%; for `CCSc1nc(Nc2ccc(S(=O)(=O)Nc3ccon3)cc2)c(C#N)c(-c2cccc(Br)c2)n1` it is 91.5%; for `Cc1ccc(C2=NNC(c3sc(Cl)nc3Cl)C2)cc1` (stereo not given) it is 89.9%. Same read-out and setting: the figure for `COc1cc(/C=C\C(C)=N\Nc2ccccc2)ccc1O` is 69.8%.

Turning to `CC(=O)Nc1c(Cl)cc2c(c1Cl)Cc1cc([N+](=O)[O-])ccc1-2`, the growth is 65.3%.

For the molecule `CCOC(=O)C(Br)=P(c1ccccc1)(c1ccccc1)c1ccccc1`, the growth was 92.8%. The same measure, in the same setting: the figure for `Cc1[nH]ccc2cc3nc4ccccc4c3cc12` is 62%; for `COc1ccc(-c2cc(-c3nnc(SCC(=O)Nc4ccc(C(C)=O)cc4)n3-c3ccccc3)c3ccccc3n2)cc1OC` it is 111%; for `CC(=O)N1N=C(c2ccc(Nc3nc(NCCO)nc(NCCO)n3)cc2)CC1c1ccc(Cl)cc1` (stereo not given) it is 107%. Same read-out and setting: the figure for `COc1ccccc1NC(=O)c1sc2nc3c(cc2c1N)C(=O)CCC3` is 44.4%; for `CC1(C)CC2(C)CC(=O)C1C(C(=O)O)C2C(=O)O` (stereo not given) it is 102%. Same read-out and setting: the figure for `C(=C1c2ccccc2-c2ccccc21)c1ccncc1` is 30.8%. Turning to `COc1cccc(N2CCN(c3cccc(C)n3)CC2)c1`, the growth was 95.1%. Take `Cc1ccc(NC(=O)c2sc3nc4c(cc3c2N)C(=O)CCC4)cc1`: the growth was 69.2%.

Turning to `Nc1ccc(Oc2c(F)c(F)c(Oc3ccc(N)cc3)c(F)c2F)cc1`, the growth was 90.9%. Still for that read-out and setting: the figure for `CN(C)CCC(=O)Nc1ccc(-n2cc(-c3cccc(NC(=S)Nc4cccc(-c5cn(-c6ccc(NC(=O)CCN(C)C)cc6)nn5)c4)c3)nn2)cc1` is 114%; for `O=C1c2cc3c(cc2-c2c1c1ccc(Cl)cc1c(=O)n2CCCNCCO)OCO3` it is -70.7% (active); for `O=C(CSc1nnc(-c2cc(-c3ccccc3)nc3ccccc23)o1)c1ccc(Br)cc1` it is 94.8%. The same measure, in the same setting: the figure for `O=c1ncc(-c2ccc(C(F)(F)F)cc2)c(NC2CCCCCC2)[nH]1` is 29.6%; for `CCc1ccc(-c2nc(SCC(=O)NC3CCCCC3)n[nH]2)cc1` it is 57.8%.

As for `COc1ccc(C(=O)/C=C/c2ccc(C)cc2)cc1OC`, the growth was 68.1%.
